Assay outcomes from PubChem.
Shown are actives, neighbours in structure and some others; about 2.7% of the full set was active somewhere.
CFTR F508del cor – F508del CFTR correction, initial screen, CFBE line, single point | CFBE cells, YFP halide quenching; stimulated with forskolin plus potentiator P3; % fluorescence drop versus neutral controls | activity (quench increase), % at 7.58 µM | 350,000 tested, 0.36% active | AID 720511, 2013;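 active = mean added fluorescence quench of at least 8% versus neutral control, with both replicates also reaching 8%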;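 note: cells transiently co-express mutant CFTR-F508del with the halide-sensitive YFP; corrector assay measuring rescue of mutant channel to the surface after 24 h compound exposure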
MPTP block – mitochondrial permeability transition pore inhibitors, primary screen, biochemical, isolated mouse mitochondria, absorbance; AID 602449, 2012; 360,000 tested, 1.4% active; Ca2+ swelling absorbance, 30 min; inhibition, % at 10 µM;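 active = inhibition of 50% or more, scaled per plate between neutral and stimulator controls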;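 note: 0% = DMSO wells given calcium and 100% = 1 mM EGTA wells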
CendR NRP1 mod – modulators of CendR peptide binding to NRP-1, primary screen, biochemical, fluorescence polarization, uHTS; FAM-RPARPAR peptide binding to NRP-1; inhibition, % at 25 µM; 360,000 tested, 0.85% active; AID 602438, 2012;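 active = inhibition or corrected inhibition above about 18%, plus a signal ratio from 0.5 to 1.5, limit read from the data, passing the limit was not always enough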
ATG4B inh – ATG4B protease inhibitors, primary screen, biochemical, fluorescence, uHTS. inhibition, % at 8.33 µM. 340,000 tested, 0.51% active. ATG4B cleavage of LC3-PLA2, NBD-HPC fluorescence, 1 h; in the data active = inhibition above about 40%
Target sequence (Q9Y4P1 whole entry, looked up): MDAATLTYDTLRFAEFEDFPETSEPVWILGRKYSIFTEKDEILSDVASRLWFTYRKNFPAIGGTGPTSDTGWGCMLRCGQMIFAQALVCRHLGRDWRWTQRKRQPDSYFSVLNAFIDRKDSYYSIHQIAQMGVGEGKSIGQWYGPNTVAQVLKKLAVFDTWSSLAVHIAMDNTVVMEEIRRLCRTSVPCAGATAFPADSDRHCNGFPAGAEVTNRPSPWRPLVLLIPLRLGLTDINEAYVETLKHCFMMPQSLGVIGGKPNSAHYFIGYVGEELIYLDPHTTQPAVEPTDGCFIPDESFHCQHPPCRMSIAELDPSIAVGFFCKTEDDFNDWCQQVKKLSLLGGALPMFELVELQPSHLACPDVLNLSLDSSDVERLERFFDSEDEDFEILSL
SKN-1 block – suppressors of acrylamide-induced Pgst-4::GFP reporter in worms, primary screen, SKN-1 inhibitor project, whole organism, uHTS, GFP/RFP fluorescence ratio, strain VP596; C. elegans VP596 Pgst-4::GFP/RFP ratio, 24 h; inhibition, % at 21.8 µM; 360,000 tested, 0.49% active; AID 624304, 2012;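 active = interference check ratio from 0.5 to 1.5 plus GFP to RFP signal ratio inhibition reaching or exceeding a fixed threshold, cut at about 30% in these data, passing the limit was not always enough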
Numbers without * were called inactive; . = no result shown.

SMILES	CFTR F508del cor	MPTP block	CendR NRP1 mod	ATG4B inh	SKN-1 block
C[C@@H]1CCCCO[C@H](CN(C)C(=O)c2ccncc2)[C@H](C)CN([C@H](C)CO)C(=O)c2cc(N(C)C)ccc2O1	0	.	.	.	.
N#C/C(=C\c1ccc([N+](=O)[O-])o1)C(=O)Nc1ccc(F)cc1	0	4	-129	-3	35*
COc1ccc(/C=N/NC(=O)Cc2csc(Nc3cccc(C(F)(F)F)c3)n2)cc1C	.	3	-3	-5	37*
O=C(Nc1ccccc1)C1CC(=O)N(C2CCCCC2)C1 (stereo not drawn)	.	0	-14	1	42*
COCCNC(=S)N(CCc1c(C)[nH]c2ccc(F)cc12)Cc1cccs1	-2	1	32*	-5	9
O=C(Nc1cc2nn(-c3ccccc3)nc2cc1Cl)c1ccco1	.	2	-42	11	45*
C[C@H](CO)N1C[C@H](C)[C@H](CN(C)C(=O)CC2CC2)Oc2ncc(C#CC3CC3)cc2C1=O	5	.	.	.	.
COC(=O)N/N=C/c1cc(Br)ccc1O	1	0	4	4	6
CCc1ccccc1NC(=O)NC1CC2CCC(C1)N2Cc1ccco1 (stereo not drawn)	3	1	20*	2	6
COc1ccccc1NC(=O)N(Cc1ccco1)Cc1cc2cccc(C)c2[nH]c1=O	.	-8	26*	-9	16
CCCNC(=O)C[C@@H]1CC[C@H]2[C@@H](COc3ccc(NC(=O)Nc4cccc(C)c4)cc3C(=O)N2C)O1	1	.	.	.	.
O=S1(=O)CC(NCc2ccccc2)C(Nc2ccccc2)C1 (stereo not drawn)	-1	-1	-1	-1	4
CN(C)/C=C/c1c([N+](=O)[O-])c2ccc(O)cc2n1-c1ccccc1	-4	9	33*	8	7
O=[N+]([O-])c1cccc2ccc(/C=C/c3ccc(Cl)cc3)nc12	-2	-14	8	3	39*
COc1ccc(-c2nc(-c3cccs3)no2)cc1	1	2	-10	6	38*
COc1cccc(C(=O)Nc2ccc(C3CC3(Cl)Cl)cc2)c1 (stereo not drawn)	-1	23	21*	10	8
O=C(N/N=C/c1cccs1)c1cccc(NC(=O)c2ccccc2Cl)c1	9.5*	4	-6	-8	4
COc1ccc(C(=O)C2CCCN(C(=O)c3cccc(N(C)C)c3)C2)cc1OC (stereo not drawn)	4	-1	25*	-2	19
CNC(=O)C[C@@H]1CC[C@H]2[C@@H](COc3ccc(NC(=O)NC4CCCC4)cc3C(=O)N2C)O1	-2	.	.	.	.
CCCOc1ccc(/C=C/C(=O)NCc2ccccc2)cc1	.	-1	6	18	11
CO[C@@H]1CN(C)C(=O)c2ccc(NC(=O)C3CCCCC3)cc2OC[C@@H](C)N(C(=O)c2ccccc2)C[C@@H]1C	0	.	.	.	.
COC(=O)/C=C1\C(=O)N(c2nc3ccccc3s2)C(=S)N1c1ccc(F)cc1	.	2	27*	-4	-35
Cc1cc(-c2ccccc2)nc(N(C)NC(=O)C2CC2)c1S(C)(=O)=O	8.5*	-1	11	11	5
Fc1ccc(-n2cc(-c3ccccc3)c3c(N4CCOCC4)ncnc32)cc1	-1	0	-9	2	-2
O=C(c1cnn2c(C(F)(F)F)cc(-c3ccco3)nc12)N1CCCc2ccccc21	.	1	6	4	37*
SMILES	CFTR F508del cor	MPTP block	CendR NRP1 mod	ATG4B inh	SKN-1 block
CC(C)NC(=O)N[C@H]1CC[C@@H](CC(=O)NC2Cc3ccccc3C2)O[C@@H]1CO	2	.	.	.	.
CCCn1c(CCNC(=O)c2cccs2)nc2ccccc21	4	1	-9	-12	-4
CC(=O)c1ccc(OCC(=O)Nc2nnc(C3CC3)s2)cc1	-4	0	29*	.	-16
CCC(C)[C@H]1CNC(=S)N1CCc1cccc2ccccc12 (stereo partly drawn)	-1	1	21	-9	-3
OC[C@@H]1[C@@H](c2ccccc2)C2(CN(CC3CC3)C2)N1Cc1cncnc1	-2	.	.	.	.
COc1cc2c3c(c1)C(C)CC(C)(C)N3C(=O)C2=O (stereo not drawn)	1	-2	0	8	-5
O=C(C[C@H]1CC[C@H]2[C@@H](COC[C@H](O)CN2Cc2ccc(Oc3ccccc3)cc2)O1)N1CCN(c2ccccc2)CC1	3	.	.	.	.
CC(=O)c1ccc(OCc2cc(C(=O)N(C)Cc3cc(C)no3)no2)cc1	-1	0	7	-1	9
Cc1ccc(S(=O)(=O)N2CCC(=O)N(C(COCc3cccc(C)c3)C(C)C)CC2)cc1 (stereo not drawn)	0	-1	24*	-6	5
CO[C@@H]1CN(C)C(=O)c2cc(NC(=O)C3CC3)ccc2OC[C@H](C)N(C(=O)C2CCOCC2)C[C@H]1C	0	.	.	.	.
O=C(c1ccccc1F)N1CC(=O)N2[C@H](C1)[C@H](c1ccc(-c3cccnc3)cc1)[C@@H]2CO	-3	.	.	.	.
O=C(C1CCCCC1)N1CC(=O)N2[C@@H](CO)[C@@H](c3ccc(C#Cc4cccc(F)c4)cc3)[C@@H]2C1	1	.	.	.	.
C/C=C/c1ccc2c(c1)O[C@@H](CN(C)C(=O)Cc1ccccn1)[C@H](C)CN([C@H](C)CO)S2(=O)=O	0	.	.	.	.
Cc1cc(C)n(CC(O)Cn2c(C)c(C)c3ccccc32)n1 (stereo not drawn)	.	3	-97	-8	63*
CC(C)(C)C(=O)Nc1cc2nn(-c3ccccc3)nc2cc1Cl	.	-2	9	-8	42*
CC(C)C[C@@H](CNC(=O)OC(C)(C)C)NC(=O)c1nc[nH]c1C(=O)N[C@@H](CC(C)C)C(=O)CNC[C@H](CC(C)C)NC(=O)c1nc[nH]c1C(=O)N[C@@H](Cc1c[nH]c2ccccc12)C(=O)OC(C)(C)C	3	0	23*	-29	21
Cc1ccc(S(=O)(=O)NCc2ccc3c(c2)cc(C)n3C)cc1	0	0	0	-4	50
CC(O)CNc1nc(N)[nH]c(=O)c1N=Nc1ccccc1 (stereo not drawn)	11*	-1	16	-5	-17
Cc1ccc(SCCNC(=O)CN2C(=O)c3ccccc3S2(=O)=O)cc1	.	-5	9	-14	37*
CC(=O)N1N=C(c2c(-c3ccccc3)c3cc(Br)ccc3[nH]c2=O)CC1c1ccco1 (stereo not drawn)	-11	0	24*	-1	10
CCNC(=O)C[C@H]1CC[C@@H]2[C@H](COc3ccc(NC(=O)c4cc(C)on4)cc3C(=O)N2C)O1	-2	.	.	.	.
